39 compounds from PubChem BioAssay (Tox21) can be followed below.

“And” between values parts separate entries of the source, which are not always exact repeats. Equal values may be shown once. Records with an inconclusive call do not appear. A call without a number means that no potency is given here. Some compounds were tested as several samples or in several runs, with calls that do not always agree. The source made the active and inactive calls. Calls follow the shape of the dose curve; as a rule, active = well fitted activation curve with a large enough effect in the repeat runs; inconclusive = weak or mixed curves; inactive = flat fitted curve, though single readings scatter.
Potency is read from the fitted curve at half-maximal effect.

A short description of one assay: A CellTox Green Cytotoxicity Assay to monitor cytotoxicity in HepG2 cells - 24 hour (AID 1224878). Also: nearly all actives have a fitted effect of over 45% in size. The following applies: CellTox Green fluorescence; series mostly up to 76.8 µM; cytotoxicity: at the top concentration. In a few lines:
(§1)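 HepG2, 600 cells/well premixed w/ CellTox Green; 5 h settle, 37 C/5% CO2; pintool cpd add (DMSO); 37 C, 40 h; fluorescence read at 0, 8, 16, 24, 32, 40 h.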
For the compound `c1ccc2ncccc2c1`, the Potency result is “inactive”.
On to `Cc1ccc(C)c(O)c1`, for which the Potency result was “inactive”.
Consider `CNC[C@H](O)c1ccc(O)c(O)c1`, for which the Potency result was “inactive”.
Consider `O=C1OC2(c3ccccc31)c1cc(I)c(O)c(I)c1Oc1c2cc(I)c(O)c1I`, for which the Potency was 13.3 µM (active) [middle of 4 runs].
Turning to `CCOC(=O)C(C)Oc1ccc(Oc2cnc3cc(Cl)ccc3n2)cc1` (centres undefined), the Potency entry was “inactive”.
Consider `COc1ccc(C(=O)c2ccccc2O)c(O)c1`, for which the Potency entry was “inactive”.
Turning to `CC(=O)Nc1ccc2c(c1)Cc1cc(NC(C)=O)ccc1-2`, the Potency result is “inactive”.
In the case of `CN(C)/N=N/c1nc[nH]c1C(N)=O`, the Potency result was “inactive”.
Regarding `COc1ccc2nc(N)sc2c1`, the Potency entry is “inactive”.
Consider `O=C(O)CCCC(=O)O`, for which the Potency entry was “inactive”.
As to `CCCN1C=CN(C)C1`, the Potency entry was “inactive”.
`NCCN`: the Potency result was “inactive”.
Same read-out and setting: then `Cc1cccc(Nc2ccccc2C(=O)O)c1C`, with “inactive”.
On to `CN1CCOCC1`, for which the Potency entry was “inactive”.
Take `Oc1c(Cl)ccc(Cl)c1Cl`: the Potency entry was “inactive”.
Take `Clc1ccc(Sc2cc(Cl)c(Cl)cc2Cl)cc1`: the Potency result is “inactive”.
On to `CN(C)C`, for which the Potency entry was “inactive”.
The same measure, in the same setting: the result for `C=CCCCCCCCCCC` reads “inactive”.
In the case of `O=C(O)CCCCCCCCCCCC(=O)O`, the “cytotoxicity” value is -6.05% (inactive).
Take `C[C@]12C=CC(=O)C=C1CC[C@H]1[C@@H]3C[C@@H](O)[C@](O)(C(=O)CO)[C@@]3(C)C[C@H](O)[C@@]12F`: the Potency result is “inactive”.
Consider `O=C(O)COCCN1CCN(C(c2ccccc2)c2ccc(Cl)cc2)CC1` (centres undefined), for which the Potency result was “inactive”.
On the same count and under the same terms, then `NC[C@H](O)c1ccc(O)c(O)c1`, with “inactive”; and `CCCCCCCC/C=C\CCCCCCCC(=O)O`, with “inactive”; and `CC(=O)OC(C)C`, with “inactive”.
In the case of `CC(=O)Oc1c(C)c(C)c2c(c1C)CC[C@@](C)(CCC[C@H](C)CCC[C@H](C)CCCC(C)C)O2`, the Potency entry is “inactive”.
In the case of `C=CC(C)(O)CCC=C(C)C` (centres undefined), the Potency entry is “inactive”.
Still for that read-out and setting: then `c1ccc2c(c1)ccc1ncccc12`, with “inactive”; and `C=CN1CCCC1=O`, with “inactive”.
On to `O=[Se](O)O`, for which the cytotoxicity was 4.65% [at 15.8 µM] (inactive).
In the case of `CC(C)(C)c1cccc(C(C)(C)C)c1O`, the “cytotoxicity” value was -1.78% (inactive).
In the case of `Cc1ccc(S(=O)(=O)O)cc1C`, the Potency entry was “inactive”.
As for `c1ccc2c(c1)ccc1cc3c(ccc4ccccc43)cc12`, the Potency entry is “inactive”.
Regarding `COCCOCCOCCO`, the Potency entry is “inactive”.
For the compound `Cc1ccc([N+](=O)[O-])c(C)c1`, the “cytotoxicity” value is 28.1% (inactive).
As for `CC(=O)[C@@]1(O)CC[C@H]2[C@@H]3C[C@H](C)C4=CC(=O)C=C[C@]4(C)[C@@]3(F)[C@@H](O)C[C@@]21C`, the Potency result was “inactive”.
On the same count and under the same terms, then `OC[C@@H](O)[C@@H](O[C@@H]1O[C@H](CO)[C@H](O)[C@H](O)[C@H]1O)[C@H](O)[C@@H](O)CO`, with “inactive”; and `OCCNCCO`, with “inactive”.
As for `CC(C)[N+](C)(CCOC(=O)C1c2ccccc2Oc2ccccc21)C(C)C`, the Potency entry is “inactive”.
As to `CC/C(=C(/CC)c1ccc(O)cc1)c1ccc(O)cc1`, the Potency entry was “inactive”.

Another assay can be described thus: A CellTox Green Cytotoxicity Assay to monitor cytotoxicity in HepG2 cells - 40 hour (AID 1224879). Also: nearly all actives have a fitted effect of over 40% in size. The following applies: CellTox Green fluorescence; series mostly up to 76.8 µM; cytotoxicity increase: at the top concentration. In a few lines: as §1
As for `c1ccc2ncccc2c1`, the Potency result is “inactive”.
On to `Cc1ccc(C)c(O)c1`, for which the Potency result is “inactive”.
Turning to `CNC[C@H](O)c1ccc(O)c(O)c1`, the Potency entry was “inactive”.
In the case of `O=C1OC2(c3ccccc31)c1cc(I)c(O)c(I)c1Oc1c2cc(I)c(O)c1I`, the Potency was 13.3 µM (active) [middle of 4 runs].
Same read-out and setting: the result for `CCOC(=O)C(C)Oc1ccc(Oc2cnc3cc(Cl)ccc3n2)cc1` (centres undefined) reads “inactive”.
Consider `COc1ccc(C(=O)c2ccccc2O)c(O)c1`, for which the “cytotoxicity increase” value was 13.7% [at 35.3 µM] (inactive).
Regarding `CC(=O)Nc1ccc2c(c1)Cc1cc(NC(C)=O)ccc1-2`, the “cytotoxicity increase” value is 7.27% (inactive).
Consider `CN(C)/N=N/c1nc[nH]c1C(N)=O`, for which the Potency entry is “inactive”.
On the same count and under the same terms, then `COc1ccc2nc(N)sc2c1`, with “inactive”.
With `O=C(O)CCCC(=O)O`, the Potency result was “inactive”.
As for `CCCN1C=CN(C)C1`, the Potency result was “inactive”.
The same measure, in the same setting: then `NCCN`, with “inactive”; and `Cc1cccc(Nc2ccccc2C(=O)O)c1C`, with “inactive”.
As to `CN1CCOCC1`, the Potency result was “inactive”.
Regarding `Oc1c(Cl)ccc(Cl)c1Cl`, the Potency result was “inactive”.
For the compound `Clc1ccc(Sc2cc(Cl)c(Cl)cc2Cl)cc1`, the Potency result was “inactive”.
Turning to `CN(C)C`, the Potency result was “inactive”.
For the compound `C=CCCCCCCCCCC`, the Potency entry was “inactive”.
On to `O=C(O)CCCCCCCCCCCC(=O)O`, for which the Potency was 48.2 µM (active) and inactive.
In the case of `C[C@]12C=CC(=O)C=C1CC[C@H]1[C@@H]3C[C@@H](O)[C@](O)(C(=O)CO)[C@@]3(C)C[C@H](O)[C@@]12F`, the Potency result is “inactive”.
For `O=C(O)COCCN1CCN(C(c2ccccc2)c2ccc(Cl)cc2)CC1` (centres undefined), the Potency result is “inactive”.
Still for that read-out and setting: the result for `NC[C@H](O)c1ccc(O)c(O)c1` reads “inactive”.
Take `CCCCCCCC/C=C\CCCCCCCC(=O)O`: the Potency entry was “inactive”.
With `CC(=O)OC(C)C`, the Potency result was “inactive”.
Consider `CC(=O)Oc1c(C)c(C)c2c(c1C)CC[C@@](C)(CCC[C@H](C)CCC[C@H](C)CCCC(C)C)O2`, for which the Potency result is “inactive”.
`C=CC(C)(O)CCC=C(C)C` (centres undefined): the Potency result is “inactive”.
Consider `c1ccc2c(c1)ccc1ncccc12`, for which the “cytotoxicity increase” value is -0.0641% (inactive).
In the case of `C=CN1CCCC1=O`, the Potency entry is “inactive”.
Regarding `O=[Se](O)O`, the Potency was 24.6 µM (active) and the cytotoxicity increase is 15.7% [at 15.8 µM] (inactive).
As for `CC(C)(C)c1cccc(C(C)(C)C)c1O`, the “cytotoxicity increase” value is 1.02% (inactive).
Take `Cc1ccc(S(=O)(=O)O)cc1C`: the Potency result is “inactive”.
For the compound `c1ccc2c(c1)ccc1cc3c(ccc4ccccc43)cc12`, the Potency was 4.32 µM (active) and 1.22 µM (active).
Consider `COCCOCCOCCO`, for which the Potency result was “inactive”.
As for `Cc1ccc([N+](=O)[O-])c(C)c1`, the Potency is 17.4 µM (active) and inactive.
On to `CC(=O)[C@@]1(O)CC[C@H]2[C@@H]3C[C@H](C)C4=CC(=O)C=C[C@]4(C)[C@@]3(F)[C@@H](O)C[C@@]21C`, for which the Potency result is “inactive”.
For `OC[C@@H](O)[C@@H](O[C@@H]1O[C@H](CO)[C@H](O)[C@H](O)[C@H]1O)[C@H](O)[C@@H](O)CO`, the Potency entry is “inactive”.
With `OCCNCCO`, the Potency result was “inactive”.
For `CC(C)[N+](C)(CCOC(=O)C1c2ccccc2Oc2ccccc21)C(C)C`, the Potency entry is “inactive”.
Consider `CC/C(=C(/CC)c1ccc(O)cc1)c1ccc(O)cc1`, for which the Potency result was “inactive”.
